Assay outcomes from PubChem BioAssay.
HT1080NT lethal – qHTS for induction of synthetic lethality in tumor cells producing 2HG: qHTS for the HT-1080-NT fibrosarcoma cell line | HT-1080-NT fibrosarcoma viability, CellTiter-Glo ATP luminescence, 48 h | Potency, µM (highest dose often 46.1 µM), for inactives: top-dose activity, negative = less viability, hits mostly cytotoxic | actives 1.6% (n = 360,000);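 note: NT is the 2HG producing partner of a matched IDH1 knockdown line; potency is the fitted concentration of half-maximal effect; 0% = DMSO-treated cells and -100% = media-only wells without cells; nearly all actives have a fitted effect of over 55% in size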
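Read-out is CellTiter-Glo luminescence after 10 minutes at room temperature, following 48 hours' compound treatment of HT-1080-NT cells (750 cells/well, RPMI, 5% FBS, 37 degrees C).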
DT40 TDP1 no CPT – qHTS for Inhibitors of human tyrosyl-DNA phosphodiesterase 1 (TDP1): qHTS in cells in absence of CPT. Potency, µM (highest dose often 46.2 µM), for the others: at the highest dose activity change, negative = growth inhibition, actives largely listed as inhibitors. DT40 Tdp1-/- hTDP1 cells, no CPT, ATP luminescence, 48 h. actives 15% (n = 420,000). AID 686978, 2013; note: potency is the fitted concentration of half-maximal effect; nearly all actives have a fitted effect of over 55% in size
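Chicken DT40 Tdp1-/- cells stably complemented with human TDP1 were seeded at 400 cells/well with DMSO in place of 20 nM camptothecin. After compound pinning, cells grew at least 48 hr at 37 °C; viability read by CellTiter-Glo luminescence.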
IL-1B inflam inh – qHTS for Inhibitors of Inflammasome Signaling: IL-1-beta AlphaLISA Primary Screen. activity change, % at 57.5 µM. THP-1 LPS/ATP IL-1B secretion, AlphaLISA, 16 h; active compounds read low. actives 4.7% (n = 360,000); in the data active = activity change below about -50%; inconclusive = mostly about -30% to -49%
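THP-1 cells pretreated 1 hr with compounds (up to 57.5 uM final), then stimulated with LPS (250 ng/mL final) plus ATP (1.25 mM final); secreted IL-1B measured by AlphaLISA after 16 hr, decreased signal indicating inhibition.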
TDP1 cell CPT – qHTS for Inhibitors of human tyrosyl-DNA phosphodiesterase 1 (TDP1): qHTS in cells in presence of CPT | chicken DT40 Tdp1-/-;hTDP1 cells + 20 nM CPT, ATP luminescence, 48 h | Potency, µM (series often up to 46.2 µM), inactives show at the highest dose activity change, negative = growth inhibition, usual class: inhibitors | actives 12% (n = 420,000); note: potency is the fitted concentration of half-maximal effect; nearly all actives have a fitted effect of over 55% in size
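Cell growth measured by CellTiter-Glo luminescence after a minimum 48 h, 37 C compound exposure with 20 nM CPT in Tdp1-knockout DT40 cells stably expressing hTDP1, seeded 400/well; qHTS titration format.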
HT1080 IDH1KD tx – qHTS for induction of synthetic lethality in tumor cells producing 2HG: qHTS for the HT-1080-IDH1KD cell line. HT-1080 IDH1 knockdown viability, ATP luminescence, 48 h. Potency, µM (doses to about 46.1 µM), without a hit: top-dose activity, negative = toxicity, hits mostly cytotoxic. actives 2% (n = 360,000);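 note: potency is the fitted concentration of half-maximal effect; 0% = DMSO wells and -100% = cell-free medium wells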
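Cytotoxicity counter-line: IDH1KD HT-1080, 48 h, CellTiter-Glo. Curves classed by r2, magnitude and activity.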
ELG1 DNA repair – qHTS screen for small molecules that inhibit ELG1-dependent DNA repair in human embryonic kidney (HEK293T) cells expressing luciferase-tagged ELG1; HEK293T ELG1-luciferase reporter, luminescence, 16 h; DNA damage induced by 5-fluorouridine; Potency, µM (highest dose often 46.1 µM), without a hit: top-dose activity change, negative = inhibition, most hits filed as inhibitors; actives 2.3% (n = 330,000); AID 504467, 2011; note: potency is the fitted concentration of half-maximal effect; nearly all actives have a fitted effect of over 55% in size
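DMSO vehicle served as the neutral condition. Each well held 2,000 cells given 5-fluorouridine plus compound; after 16 hr at 37 °C/5% CO2, ONE-Glo was added and luciferase measured 30 min later.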
Starred values were filed as active, the others as inactive; ? = inconclusive; . = no result given. Sampled rows, rich in hits. Any-hit rate of the full collection: about 19%. Unless noted, calls come from the whole dose curve; as a rule, active = well fitted curve in the direction sought with a large enough effect; inconclusive = small, poorly fitted or top-dose-only effect, or another doubt; inactive = no such curve, though single readings can be large; an effect the other way counts as inactive or inconclusive. Unless noted, % is set by controls: 0 for no effect and ±100 for the full control effect.

SMILES	HT1080NT lethal	DT40 TDP1 no CPT	IL-1B inflam inh	TDP1 cell CPT	HT1080 IDH1KD tx	ELG1 DNA repair
COc1ccc(CCNC(=O)CCc2c(C)c3cc4c(C)c(C)oc4cc3oc2=O)cc1	.	20.6µM*	.	10.3µM*	.	.
CCN(CC)S(=O)(=O)c1ccc(N2CCN(c3ccccc3OC)CC2)c(N)c1	?	7.31µM*	-26.3	9.2µM*	?	?
CC(=O)Nc1ccc(Nc2c(CCC(C)C)c(C)c(C#N)c3nc4ccccc4n23)cc1	.	-1.5%	.	-18.9%	.	.
CCC(=O)N1CCC1(C)C(=O)Nc1ncc(C)s1 (stereo unspecified)	0.8%	-2.7%	6.8	-19.6%	15.0%	.
Cc1cc(Br)ccc1NC(=O)CNC(=O)CN(C)C1CCS(=O)(=O)C1 (stereo unspecified)	10.9%	5.0%	-8.4	24.3%	21.2%	5.2%
CCOC(=O)C1CCCN(C(=O)c2ccc3c(c2)sc2nc(-c4ccc(C)cc4C)cn23)C1 (stereo unspecified)	.	18.4µM*	.	16.4µM*	.	.
CCOC(=O)[C@]12CCC=C1N(CCC1=CCCCC1)C(=O)[C@H](CC(=O)NCCCCc1ccccc1)C2	?	20.6µM*	15.5	?	?	.
FC(F)(F)c1nnc2c(Sc3ccccn3)nc3ccccc3n12	?	4.61µM*	-66.0*	5.17µM*	?	0.0%
COc1ccc(C2Nc3ccccc3C(=O)N2c2ccccc2F)cc1COc1ccc(NC(C)=O)cc1 (stereo unspecified)	.	17.8µM*	.	11.2µM*	.	.
COc1cccc(/C=N/NC(=O)c2cc(-c3cccn3C)n[nH]2)c1O	-16.6%	6.51µM*	80.5	5.8µM*	?	?
COc1ccc2[nH]cc(CCNC(=O)c3cnn(-c4ccccc4Cl)c3C3CCN(C(=O)OC(C)(C)C)CC3)c2c1	.	10.3µM*	.	13µM*	.	.
O=C(/C=C/c1c(Cl)cccc1Cl)NCc1ccco1	?	5.8µM*	-17.4	?	-29.6%	?
CC[C@@H](C)[C@@H]1CN([C@@H](C)CN2CCC[C@H]2CN2C(N)=NC[C@H]2CC(C)C)C(=N)N1CCCC1CCCC1	0.1%	23.1µM*	?	?	-1.1%	9.0%
CN(C)S(=O)(=O)c1cccc(NC(=O)CSc2cccc3cccnc23)c1	18.4µM*	3.26µM*	-104.5*	3.66µM*	?	15.5%
Cc1nc(N)sc1-c1csc(Nc2cccc(C(=O)O)c2)n1	4.7%	7.3%	22.8	-5.8%	0.9%	3.1%
CCOc1ccc(CCNS(=O)(=O)c2cc3c(cc2C)NC(=O)CO3)cc1OCC	8.0%	?	-22.9	-6.2%	0.9%	-23.0%
C=CS(=O)(=O)c1c2cc(OC)ccc2nc2ccc(OC)cc12	?	2.59µM*	-98.4*	2.31µM*	?	.
Cc1sc2ccccc2[n+]1CC(=O)c1ccc(F)cc1	.	-3.2%	.	-0.2%	.	.
CCN1CCN(c2oc(/C=C/c3ccc(OC)c(OC)c3)nc2C#N)CC1	.	?	.	16.4µM*	.	.
NC(=O)CSc1oc(-c2cccs2)nc1S(=O)(=O)c1ccc(Br)cc1	.	?	.	-14.4%	.	.
Cc1ccc(C(=O)NC2CCN(S(=O)(=O)c3ccccc3F)CC2)cc1	3.1%	-20.2%	-10.1	-31.5%	-3.7%	-11.6%
Cc1nc(SCC(=O)Nc2ccccc2Cl)oc1C	-7.4%	-5.3%	25.0	-15.3%	-3.2%	-0.2%
COC(=O)c1ccccc1NC(=O)/C=N/O	3.9%	2.3%	-0.3	14.0%	-0.4%	-3.3%
CC(=O)Nc1ccc(Nc2nc(-c3sc(NC(C)=O)nc3C)cs2)cc1	-0.2%	13µM*	-95.3*	16.4µM*	-27.0%	23.1µM*
OC(CSc1ccccc1Cl)CN1CCN(c2ccc(F)cc2)CC1 (stereo unspecified)	?	23.1µM*	-25.8	18.4µM*	?	-1.6%
SMILES	HT1080NT lethal	DT40 TDP1 no CPT	IL-1B inflam inh	TDP1 cell CPT	HT1080 IDH1KD tx	ELG1 DNA repair
Cc1nc(-c2ccccc2)nc2[nH]c(=O)n(-c3ccccc3)c(=O)c12	4.2%	?	4.4	?	-10.0%	?
CC1(C(=O)Nc2cccc3ncccc23)CCN1C(=O)C1(c2ccccc2)CC1 (stereo unspecified)	9.5%	-5.3%	19.0	-5.2%	22.5%	.
C=CCc1cccc(CNc2nc3ccccc3n2C)c1O	7.3%	13.6%	?	?	-1.3%	7.4%
Cc1ccc(C2(CCNC(C)c3cccs3)CCOC(C(C)C)C2)cc1 (stereo unspecified)	16.4µM*	?	-81.2*	-95.0%	?	-3.3%
O=C(O)C1CCC(NSc2ccccc2[N+](=O)[O-])CC1 (stereo unspecified)	0.9%	2.59µM*	-9.8	2.91µM*	-2.5%	6.2%
COc1ccc(NC(=O)c2cc(-c3ccccc3Cl)no2)cc1	0.7%	-27.1%	-16.0	-28.1%	-4.3%	3.5%
O=C(CCSc1ccccc1Cl)Nc1cccc([N+](=O)[O-])c1	-20.8%	?	-149.6*	-10.2%	?	?
O=Cc1ccc(OCCCOc2cccc3cccnc23)cc1	-6.2%	?	-15.9	-10.2%	-0.5%	21.3%
CCN(CC(=O)NC(C)C)Cc1nc2sc3c(c2c(=O)[nH]1)CCC3	-1.5%	4.61µM*	34.3	3.26µM*	-8.0%	?
CO[C@H]1[C@H](NC(=O)c2cccs2)c2ccccc2C12CCN(Cc1cccn1-c1cccnc1)CC2	.	-27.0%	.	11.2%	.	.
CC(=O)Nc1ccccc1NC(=O)C/C(C)=N/NC(=O)c1ccc([N+](=O)[O-])c(Cl)c1	17.4%	-8.1%	13.9	-18.4%	18.2%	-2.7%
COc1cccc(CN(C)C(=O)c2ccc(NC(=O)CC3SC(N4CCCCC4)=NC3=O)cc2)c1OC (stereo unspecified)	2.2%	-3.9%	-1.3	-8.9%	2.7%	.
O=C(/C=C/c1ccccc1[N+](=O)[O-])c1ccccc1Br	?	8.2µM*	-103.5*	20.6µM*	20.6µM*	?
